From PubChem BioAssay (NCI)
The panel holds about 79,000 compounds, 15% with a hit somewhere; the sample as a whole holds those more often. Active and inactive are the calls of the source. Rule as the data show it: active = growth inhibition above about 70%; inactive = the rest.

Experiments:
[1] = NCI Yeast Anticancer Drug Screen. Data for the rad50 strain (AID 155);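 also: 0% = growth of vehicle-only cultures of the same strain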; details: S. cerevisiae rad50 strain growth inhibition, stronger effect = higher value
Method in brief: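 Vehicle-treated cultures provide the reference for the growth inhibition reported for compound-exposed, repair-deficient yeast.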

[2] = NCI Yeast Anticancer Drug Screen. Data for the mec2-1 strain (AID 157); details: S. cerevisiae mec2-1 strain, stronger effect = higher value
Method in brief: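 Yeast mec2-1 mutant treated with compound. Readout: growth inhibition vs vehicle controls.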

[3] = NCI Yeast Anticancer Drug Screen. Data for the sgs1 mgt1 strain (AID 161);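 also: 0% = growth of cultures given vehicle only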; details: S. cerevisiae sgs1 mgt1 strain, stronger effect = higher value
Method in brief: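 Mutant yeast exposed to compound; growth scored against vehicle-only wells.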

[4] = NCI Yeast Anticancer Drug Screen. Data for the cln2 rad14 strain (AID 165);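 also: 0% = growth equal to vehicle treated cultures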; details: S. cerevisiae cln2 rad14 strain, stronger effect = higher value
Method in brief: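 cln2 rad14 yeast strain; compound exposure; growth inhibition read vs vehicle controls.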

[5] = NCI Yeast Anticancer Drug Screen. Data for the bub3 strain (AID 167); details: S. cerevisiae bub3 mutant strain, stronger effect = higher value
Method in brief: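 Mutant yeast screening strain plus compound; vehicle-treated cultures serve as the 0% inhibition reference.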

[6] = NCI Yeast Anticancer Drug Screen. Data for the mlh1 rad18 strain (AID 175); details: S. cerevisiae mlh1 rad18 strain growth inhibition, stronger effect = higher value
Method in brief: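 Yeast w/ defined DNA-repair lesions; compound exposure; growth vs vehicle controls → % inhibition.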

[7] = at 5.0 µM (retest, dose inferred, filed as 0.5)
[8] = at 50.0 µM (retest, dose inferred, filed as 5.0)

Measured: growth inhibition

COc1cc(C2C(C(=O)Nc3ccc(Cl)c(Cl)c3)=C(C)NC(C)=C2C(=O)Nc2ccc(Cl)c(Cl)c2)ccc1O
inactive: [1]; [7] 19% | [1]; [8] 19% | [2]; [7] -4% | [2]; [8] -4% | [3]; [7] 2% | [3]; [8] 2% | [4]; [7] 7% | [4]; [8] 7% | [5]; [7] 13% | [5]; [8] 13% | [6]; [7] 8% | [6]; [8] 8%
active: [1]; at 50.0 µM 91% | [2]; at 50.0 µM 90.6% | [3]; at 50.0 µM 88.7% | [4]; at 50.0 µM 88.8% | [5]; at 50.0 µM 91.2% | [6]; at 50.0 µM 89.5%

OCCN1COc2cc3c(cc2C1)OCN(CCO)C3
inactive: [1]; [7] 1% | [1]; [8] 11% | [1]; at 50.0 µM 17.4% | [2]; [7] -4% | [2]; [8] 1% | [2]; at 50.0 µM -4.9% | [3]; [7] -1% | [3]; [8] 14% | [3]; at 50.0 µM 13.2% | [4]; [7] 3% | [4]; [8] -5% | [4]; at 50.0 µM 42.9% | [5]; [7] 1% | [5]; [8] -3% | [5]; at 50.0 µM -6.35% | [6]; [7] -5% | [6]; [8] 10% | [6]; at 50.0 µM 16.2%

CC(C)OC(=O)Oc1c(Cl)c(Cl)c(Cl)c(Cl)c1Cl
inactive: [1]; [7] -3% | [1]; at 50.0 µM 62% | [2]; [7] 0% | [2]; at 50.0 µM 50.6% | [3]; [7] -2% | [3]; at 50.0 µM 55% | [4]; [7] 5% | [4]; at 50.0 µM 15.9% | [5]; [7] 2% | [6]; [7] -1% | [6]; at 50.0 µM 56.8%
active: [1]; [8] 97% | [2]; [8] 99% | [3]; [8] 98% | [4]; [8] 98% | [5]; [8] 99% | [5]; at 50.0 µM 74.4% | [6]; [8] 96%

CCOCCOc1ccc(OCCOCC)cc1
inactive: [1]; [7] -8% | [1]; [8] -13% | [1]; at 50.0 µM -1.9% | [2]; [7] -8% | [2]; [8] -13% | [2]; at 50.0 µM -1.7% | [3]; [7] -66% | [3]; [8] -9% | [3]; at 50.0 µM -7% | [4]; [7] -4% | [4]; [8] -10% | [4]; at 50.0 µM 37.3% | [5]; [7] -8% | [5]; [8] -4% | [5]; at 50.0 µM -2.95% | [6]; [7] 13% | [6]; [8] -15% | [6]; at 50.0 µM 0.4%

O=c1c(SSc2coc3ccccc3c2=O)coc2ccccc12
inactive: [1]; [7] 22% | [2]; [7] 27% | [3]; [7] 27% | [4]; [7] 42% | [5]; [7] 13% | [6]; [7] 17%
active: [1]; [8] 99% | [1]; at 50.0 µM 94.4% | [2]; [8] 96% | [2]; at 50.0 µM 96.3% | [3]; [8] 98% | [3]; at 50.0 µM 87.5% | [4]; [8] 94% | [4]; at 50.0 µM 91.3% | [5]; [8] 94% | [5]; at 50.0 µM 71.9% | [6]; [8] 97% | [6]; at 50.0 µM 93.5%

O=C(Nc1ccc(Cl)c(Cl)c1)Nc1cc(Cl)ccc1Oc1ccc(Cl)cc1S(=O)(=O)O
inactive: [1]; [7] 52% | [2]; [7] 32% | [3]; [7] 55% | [4]; [7] 35% | [5]; [7] 43% | [6]; [7] 61%
active: [1]; [8] 97% | [1]; at 50.0 µM 90.5% | [2]; [8] 99% | [2]; at 50.0 µM 93.5% | [3]; [8] 99% | [3]; at 50.0 µM 93.6% | [4]; [8] 99% | [4]; at 50.0 µM 92.2% | [5]; [8] 99% | [5]; at 50.0 µM 92.5% | [6]; [8] 98% | [6]; at 50.0 µM 91%

CC(C)CCCC(C)C1CCC2C3CC=C4CC(OC(=O)Nc5ccc(S(=O)(=O)c6ccc(F)cc6)cc5)CCC4(C)C3CCC12C (configuration not stated)
active: [1]; at 50.0 µM 96.3% | [2]; at 50.0 µM 98% | [3]; at 50.0 µM 97.8% | [5]; at 50.0 µM 96.7% | [6]; at 50.0 µM 96.4%
inactive: [1]; [7] 3% | [1]; [8] 2% | [2]; [7] 1% | [2]; [8] 4% | [3]; [7] 0% | [3]; [8] 0% | [4]; [7] 3% | [4]; [8] 9% | [4]; at 50.0 µM 51.5% | [5]; [7] 1% | [5]; [8] -12% | [6]; [7] 4% | [6]; [8] -6%

Clc1ccc(C2SCc3nc4ccccc4n32)cc1Cl (configuration not stated)
inactive: [1]; [7] -8% | [2]; [7] 1% | [3]; [7] 15% | [4]; [7] -16% | [5]; [7] 7% | [6]; [7] 3%
active: [1]; [8] 95% | [1]; at 50.0 µM 97.2% | [2]; [8] 97% | [2]; at 50.0 µM 98.1% | [3]; [8] 96% | [3]; at 50.0 µM 98% | [4]; [8] 95% | [4]; at 50.0 µM 95.6% | [5]; [8] 96% | [5]; at 50.0 µM 96.8% | [6]; [8] 96% | [6]; at 50.0 µM 95%

O=Nc1ccc(O)c(/C=N/O)c1
inactive: [1]; [7] 19% | [2]; [7] 11% | [3]; [7] 6% | [4]; [7] 24% | [5]; [7] 1% | [6]; [7] 1%
active: [1]; [8] 94% | [1]; at 50.0 µM 87.3% | [2]; [8] 96% | [2]; at 50.0 µM 91% | [3]; [8] 90% | [3]; at 50.0 µM 92.1% | [4]; [8] 95% | [4]; at 50.0 µM 83.8% | [5]; [8] 99% | [5]; at 50.0 µM 90% | [6]; [8] 97% | [6]; at 50.0 µM 88.9%
